Experiment [1] in a line: qHTS assay to identify small molecule antagonists of the thyroid receptor (TR) signaling pathway - cell viability counter screen (AID 743064). Note: nearly all actives have a fitted effect of over 50% in size. Note: potency is the fitted concentration of half-maximal effect. In outline: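 GH3.TRE-Luc cells, 4 h pre-plating; cpd + T3 1 nM final; 37 °C 23.5 h; CellTiter-Fluor 30 min; fluorescence read.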
The nature of experiment [2]: qHTS assay to identify small molecule antagonists of the thyroid receptor (TR) signaling pathway (AID 743065). Note: nearly all actives have a fitted effect of over 55% in size. Note: potency is the fitted concentration of half-maximal effect. An outline of the steps: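 GH3.TRE-Luc rat pituitary cells (two TREs driving luciferase) were dosed with compound, then stimulated with 1 nM T3 (final) for 23.5 h at 37 C. ONE-Glo luminescence was the read-out, with CellTiter-Fluor fluorescence as the cytotoxicity counter-screen.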

In experiment [3] the test system is thyroid hormone receptor (rat, GH3 cells). In words: qHTS assay to identify small molecule agonists of the thyroid receptor (TR) signaling pathway (AID 743066; calls by dose curve).
Experiment [4] addresses Estrogen receptor (Homo sapiens) (UniProt P03372). In words: qHTS assay to identify small molecule antagonists of the estrogen receptor alpha (ER-alpha) signaling pathway (AID 743069; active = well fitted curve in the direction sought with a large enough effect in the signal ratio in the repeat runs, not every such curve was filed as active; inconclusive = weak or mixed curves, or effect the other way; inactive = no such curve, though single readings can be large or run the other way; the % refers to the signal ratio; note: potency is the fitted concentration of half-maximal effect). An outline of the steps: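 HEK293 ER-alpha-UAS-bla GripTite cells, held overnight in 2% charcoal-stripped FBS, 5,000 cells/well, preincubated 4 h, then compound plus 17beta-estradiol for 18 h at 37C. Beta-lactamase read by LiveBLAzer B/G FRET substrate, 2 h at room temperature.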

A short description of experiment [5]: qHTS assay to identify small molecule antagonists of the estrogen receptor alpha (ER-alpha) signaling pathway - cell viability counter screen (AID 743074; calls by dose curve;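 note: HEK293 cells carrying ER-alpha-UAS-bla reporter stimulated with 17beta-estradiol; nearly all actives have a fitted effect of over 45% in size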).
Experiment [6] deals with Estrogen receptor (Homo sapiens) (UniProt P03372). In words: qHTS assay to identify small molecule agonists of the estrogen receptor alpha (ER-alpha) signaling pathway (AID 743075; calls by dose curve).
Estrogen receptor (Homo sapiens), sequence (P03372 whole entry, looked up): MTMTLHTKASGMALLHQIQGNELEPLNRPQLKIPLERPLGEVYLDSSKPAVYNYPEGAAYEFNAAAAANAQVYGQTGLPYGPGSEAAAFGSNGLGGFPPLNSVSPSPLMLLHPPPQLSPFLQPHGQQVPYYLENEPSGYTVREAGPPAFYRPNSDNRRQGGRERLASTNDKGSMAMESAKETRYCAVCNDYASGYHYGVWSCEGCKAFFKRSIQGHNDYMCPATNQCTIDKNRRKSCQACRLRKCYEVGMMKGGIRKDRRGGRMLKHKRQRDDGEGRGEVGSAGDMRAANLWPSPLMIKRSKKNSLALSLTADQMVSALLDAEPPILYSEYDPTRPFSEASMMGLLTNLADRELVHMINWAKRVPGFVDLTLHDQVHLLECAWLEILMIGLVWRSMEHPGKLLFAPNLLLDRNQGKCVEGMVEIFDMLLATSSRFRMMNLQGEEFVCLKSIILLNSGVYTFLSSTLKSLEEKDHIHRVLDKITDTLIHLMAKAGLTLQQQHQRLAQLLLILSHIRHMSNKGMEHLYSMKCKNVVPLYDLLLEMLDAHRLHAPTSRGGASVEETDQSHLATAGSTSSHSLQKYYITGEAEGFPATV
Experiment [7] has the same target. In words: qHTS assay to identify small molecule agonists of the estrogen receptor alpha (ER-alpha) signaling pathway using the BG1 cell line (AID 743079). Note: nearly all actives have a fitted effect of over 20% in size. Note: potency is the fitted concentration of half-maximal effect.
Experiment [8] in a line: qHTS assay to identify small molecule antagonists of the estrogen receptor alpha (ER-alpha) signaling pathway using the BG1 cell line (AID 743080; calls by dose curve;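 note: BG1 cells stimulated with 17beta-estradiol alongside compound; nearly all actives have a fitted effect of over 25% in size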; note: potency is the fitted concentration of half-maximal effect). In outline:
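BG1-Luc-4E2 cells (endogenous full-length ER-alpha, 4xERE luciferase) hormone-starved 5 days in charcoal-stripped FBS, plated 4,000/well for 24 h, then compound plus 17beta-estradiol for 21.5 h at 37 C; ONE-Glo luminescence read.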

A short description of experiment [9]: qHTS assay to identify small molecule antagonists of the estrogen receptor alpha (ER-alpha) signaling pathway using the BG1 cell line - cell viability counter screen (AID 743081).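 Note: compound given together with 17beta-estradiol as the ER stimulus; series mostly up to about 70 µM; nearly all actives have a fitted effect of over 45% in size.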
For another experiment, the target named is Aromatase (Homo sapiens) (UniProt P11511). Kind of experiment: qHTS assay to identify aromatase inhibitors (AID 743083). Note: nearly all actives have a fitted effect of over 55% in size. Note: potency is the fitted concentration of half-maximal effect.
Aromatase (Homo sapiens), sequence (P11511 whole entry, looked up): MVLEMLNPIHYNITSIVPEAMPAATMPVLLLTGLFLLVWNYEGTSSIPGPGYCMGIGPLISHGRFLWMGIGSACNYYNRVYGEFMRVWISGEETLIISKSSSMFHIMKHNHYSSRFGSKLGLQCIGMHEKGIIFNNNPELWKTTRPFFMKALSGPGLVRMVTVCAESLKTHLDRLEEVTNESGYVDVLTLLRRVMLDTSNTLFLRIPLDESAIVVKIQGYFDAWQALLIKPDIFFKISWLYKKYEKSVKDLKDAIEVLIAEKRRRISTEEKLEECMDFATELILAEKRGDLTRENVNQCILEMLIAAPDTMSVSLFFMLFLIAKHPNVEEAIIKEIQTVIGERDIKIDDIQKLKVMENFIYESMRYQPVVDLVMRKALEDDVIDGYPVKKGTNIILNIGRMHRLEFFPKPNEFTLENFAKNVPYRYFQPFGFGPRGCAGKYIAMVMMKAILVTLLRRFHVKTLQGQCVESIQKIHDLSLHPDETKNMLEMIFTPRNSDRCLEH

Values joined by “and” are separate entries in the source; they are usually repeats but may differ in a detail not shown here. Equal entries are not always repeated. Active and inactive are the calls of the source. Unless noted, calls come from the whole dose curve; as a rule, active = well fitted curve in the direction sought with a large enough effect in the repeat runs; inconclusive = weak or mixed curves; inactive = no such curve, though single readings can be large; an effect the other way counts as inactive or inconclusive.

On to `ClCc1cccnc1`, for which the Potency entry in experiment [1], in [2], in experiment [4], in experiment [5], in experiment [6] and in experiment [7] was “inactive” throughout. Besides, the Potency result (in experiment [8]; with Aromatase (Homo sapiens)) was “inactive” each time. Also, the compound was classed as inactive in experiment [3] and in experiment [9].

`CCCCCCCCCl`: the Potency entry in experiment [1], in [2], in [4], in [6], in [7] and in experiment [8] was “inactive” each time. In addition, in the experiment with Aromatase (Homo sapiens), the Potency entry is “inactive”. Moreover, the compound was classed as inactive in experiment [3] and in experiment [9].

Turning to `O=NN1CCCCCCC1`, the Potency entry in experiment [1], in experiment [2], in experiment [4], in experiment [5], in experiment [6] and in experiment [8] was “inactive” each time. The Potency result with Aromatase (Homo sapiens) is “inactive”. Also, the compound was classed as inactive in experiment [3] and in experiment [9].

As to `Clc1cccc(Cl)c1Cl`, the Potency entry (in experiment [1]; in experiment [2]; in [5]; with Aromatase (Homo sapiens)) was “inactive” throughout. The result in experiment [3] and in experiment [9] was inactive.

Take `CC(Br)C(=O)O` (stereo not given): the Potency result in experiment [1], in experiment [2], in experiment [5], in [6], in experiment [7] and in experiment [8] was “inactive” each time. Moreover, the Potency entry with Aromatase (Homo sapiens) was “inactive”. Besides, the result in experiment [3] and in experiment [9] was inactive.

In the case of `O=[N+]([O-])c1ccccc1`, the Potency entry in experiment [1], in experiment [2], in experiment [4], in experiment [5], in [6] and in [7] was “inactive” each time. Besides, the Potency result (in [8]; in the experiment with Aromatase (Homo sapiens)) was “inactive” in each case. In addition, the outcome in [3] and in experiment [9] was inactive.

For `CN(C)CCO`, the Potency result in experiment [1], in experiment [2], in experiment [4], in experiment [5], in experiment [6] and in [7] was “inactive” in each case. In addition, the Potency result (in [8]; with Aromatase (Homo sapiens)) was “inactive” each time. For the same compound, the compound was classed as inactive in [3] and in [9].

For the compound `CC(C)OC(=O)Nc1cccc(Cl)c1`, the Potency result in [1], in [2], in [4], in experiment [5], in [6] and in experiment [7] was “inactive” each time. Moreover, the Potency result with Aromatase (Homo sapiens) was “inactive”. The call in experiment [3] and in [9] was inactive.

With `CC(C)OC(=O)Nc1ccccc1`, the Potency entry in [1], in [2], in experiment [4], in [5], in [6] and in experiment [8] was “inactive” in each case. In the experiment with Aromatase (Homo sapiens), the Potency result is “inactive”. Besides, the result in experiment [3] and in experiment [9] was inactive. The Potency in experiment [7] is 30.7 µM (active) and 54.5 µM (active).

In the case of `COC(=O)c1ccccc1N`, the Potency result (in [1]; in [2]; in [5]; in the experiment with Aromatase (Homo sapiens)) was “inactive” throughout. Besides, the result in [3] and in experiment [9] was inactive.

Take `Cc1[nH]c(=O)n(C(C)(C)C)c(=O)c1Cl`: the Potency result in [1], in [2], in experiment [4], in experiment [5], in experiment [6] and in [7] was “inactive” in each case. Further, the Potency entry (in experiment [8]; with Aromatase (Homo sapiens)) was “inactive” each time. In addition, the compound was classed as inactive in [3] and in experiment [9].

For the compound `c1ccc2c(c1)oc1ccccc12`, the Potency entry in experiment [1], in experiment [2] and in experiment [5] was “inactive” throughout. The compound was classed as inactive in experiment [3] and in [9].

With `COC(=O)NC(=S)Nc1ccccc1NC(=S)NC(=O)OC`, the Potency result in [1], in experiment [2], in experiment [4], in [6], in experiment [7] and in experiment [8] was “inactive” throughout. The Potency result with Aromatase (Homo sapiens) is “inactive”. The result in experiment [3] and in experiment [9] was inactive.

Take `CC(C)(C)C(O)(CCc1ccc(Cl)cc1)Cn1cncn1` (stereo not given): the Potency was 68.6 µM (active) in [1]; 61.9 µM (active) and 61.1 µM (active) in experiment [2]; 27.6 µM (active) and 48.6 µM (active) in the experiment with Aromatase (Homo sapiens). Moreover, the outcome in experiment [3] and in experiment [9] was inactive. For the same compound, the Potency entry in experiment [5] was “inactive”.

Consider `CC(C)C1(C)N=C(c2nc3ccccc3cc2C(=O)O)NC1=O` (stereo not given), for which the Potency result in experiment [1], in [2], in [4], in [5], in experiment [6] and in experiment [7] was “inactive” throughout. In addition, the Potency result (in [8]; with Aromatase (Homo sapiens)) was “inactive” in each case. Moreover, the outcome in [3] and in experiment [9] was inactive.

Turning to `OCCN(CCO)CCO`, the Potency entry in experiment [1], in experiment [2] and in experiment [5] was “inactive” each time. Also, the compound was called inactive in [3] and in [9].

Turning to `CCCC1COC(Cn2cncn2)(c2ccc(Cl)cc2Cl)O1` (stereo not given), the Potency entry in experiment [1], in experiment [4], in experiment [5] and in experiment [6] was “inactive” each time. Further, the Potency was 55.5 µM (active) and 54.5 µM (active) in experiment [2]; 27.8 µM (active) and 68.6 µM (active) in [8]; 31.2 µM (active) and 24.3 µM (active) with Aromatase (Homo sapiens). Also, the result in experiment [3] and in [9] was inactive.

On to `Cc1ccc(N)cc1N`, for which the Potency result in experiment [1], in experiment [2], in [4], in experiment [5], in experiment [6] and in [7] was “inactive” in each case. The Potency result (in experiment [8]; in the experiment with Aromatase (Homo sapiens)) was “inactive” throughout. The result in experiment [3] and in experiment [9] was inactive.

As to `C1CC2OC2CC1C1CO1` (stereo not given), the Potency result in experiment [1], in experiment [2], in [4], in experiment [5], in experiment [6] and in [7] was “inactive” in each case. Also, the Potency entry (in [8]; in the experiment with Aromatase (Homo sapiens)) was “inactive” throughout. In addition, the call in [3] and in experiment [9] was inactive.

Regarding `O=C(O)c1ccccn1`, the Potency result in [1], in [2], in [4], in experiment [5], in experiment [6] and in experiment [7] was “inactive” throughout. Further, the Potency result (in experiment [8]; with Aromatase (Homo sapiens)) was “inactive” throughout. The call in experiment [3] and in experiment [9] was inactive.

With `O=S(=O)(c1ccc(Cl)cc1)c1cc(Cl)c(Cl)cc1Cl`, the Potency entry (in [1]; in experiment [2]; in experiment [4]; in [5]; in experiment [6]; with Aromatase (Homo sapiens)) was “inactive” throughout. For the same compound, the compound was classed as inactive in experiment [3] and in experiment [9]. In experiment [8], the Potency is 48.6 µM (active).

With `c1ccc2c(c1)Oc1ccccc1O2`, the Potency result (in experiment [1]; in [2]; in experiment [5]; with Aromatase (Homo sapiens)) was “inactive” throughout. Further, the compound was called inactive in [3] and in experiment [9].

`COC(=O)NS(=O)(=O)c1ccc(N)cc1`: the Potency entry in experiment [1], in experiment [2], in experiment [4], in [5], in experiment [6] and in [7] was “inactive” throughout. In addition, the Potency result (in [8]; with Aromatase (Homo sapiens)) was “inactive” throughout. Also, the call in [3] and in experiment [9] was inactive.

For `c1ccc(-c2ccccc2)cc1`, the Potency entry in experiment [1], in experiment [2], in [4], in [5], in experiment [6] and in experiment [7] was “inactive” each time. Also, the Potency result (in [8]; with Aromatase (Homo sapiens)) was “inactive” each time. Moreover, the compound was classed as inactive in experiment [3] and in [9].

With `Nc1ccc(Br)cc1`, the Potency entry in experiment [1], in experiment [2], in experiment [5], in [6], in experiment [7] and in experiment [8] was “inactive” in each case. Also, the Potency result in the experiment with Aromatase (Homo sapiens) is “inactive”. Moreover, the compound was called inactive in [3] and in experiment [9]. The Potency in [4] was 3.47 µM [inconclusive] (active).

With `O=Cc1cccc(Oc2ccccc2)c1`, the Potency result in [1], in experiment [2], in experiment [4], in experiment [5], in experiment [6] and in [8] was “inactive” in each case. The Potency result with Aromatase (Homo sapiens) was “inactive”. Further, the result in [3] and in experiment [9] was inactive.

As for `Nc1ccc(Oc2ccc(N)cc2)cc1`, the Potency result in [1] and in [5] was “inactive” throughout. In experiment [9], the compound was called inactive. In addition, the Potency with Aromatase (Homo sapiens) is 54.5 µM (active).
